CHT allo act – CHT positive allosteric modulators, primary screen, cell-based, membrane potential dye, choline EC20 | 310,000 compounds, 0.49% hits | CHT-expressing cells; hits give high values; LV-AA mutant CHT in HEK293 cells | B-score at 10 µM;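 active means initial fluorescence not abnormally high and integrated response B-score, plate-corrected, over 3 SD above library mean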
Target sequence (Q9GZV3 whole entry, looked up): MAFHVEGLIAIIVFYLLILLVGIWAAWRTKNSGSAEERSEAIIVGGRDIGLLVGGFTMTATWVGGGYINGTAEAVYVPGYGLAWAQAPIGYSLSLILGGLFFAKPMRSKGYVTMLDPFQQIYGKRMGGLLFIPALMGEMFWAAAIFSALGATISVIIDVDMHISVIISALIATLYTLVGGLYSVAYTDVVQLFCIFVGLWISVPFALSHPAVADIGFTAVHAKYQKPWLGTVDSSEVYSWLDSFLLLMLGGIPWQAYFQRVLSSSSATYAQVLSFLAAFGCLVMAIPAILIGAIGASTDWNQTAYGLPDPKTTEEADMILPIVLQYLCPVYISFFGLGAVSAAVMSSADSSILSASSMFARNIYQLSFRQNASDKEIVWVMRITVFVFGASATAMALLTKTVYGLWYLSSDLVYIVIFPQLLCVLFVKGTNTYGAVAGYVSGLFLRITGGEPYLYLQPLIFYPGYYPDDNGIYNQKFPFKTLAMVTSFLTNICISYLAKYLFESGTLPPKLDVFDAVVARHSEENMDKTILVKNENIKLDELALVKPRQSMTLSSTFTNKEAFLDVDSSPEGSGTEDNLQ
AI-2 QS mod – Vibrio harveyi AI-2 quorum sensing modulators, primary screen, JMH597 strain, luminescence/OD600 ratio; Vibrio harveyi JMH597 AI-2 luminescence/OD600 ratio, 9 h; hits give low values; strain lacks LuxN and CqsS sensors; 0 = neutral-control median; activity change, % at 7.5 µM; 300,000 compounds, 0.4% hits; AID 2094, 2009; in the data active means activity change below about -75%, passing the limit was not always enough;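 further: luminescence divided by OD600 gain over 9 h not by final OD600 alone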
PREPL inhibitor – PREPL enzyme inhibitors, primary screen, biochemical, fluorescence polarization | recombinant PREPL, fluorescence polarization activity-based probe | AID 2751, 2010 | Prolyl endopeptidase-like (Homo sapiens), Q4J6C6 | 320,000 compounds, 0.68% hits | inhibition, % at 5.96 µM; in the data active means inhibition above about 43%
CHT block – inhibitors of human choline transporter CHT | AID 488975, 2010 | 310,000 compounds, 0.86% hits | B-score at 10 µM | CHT-expressing cells, membrane potential dye, choline response; hits give low values | High affinity choline transporter 1 (Homo sapiens), Q9GZV3;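 active means B-score over 3 SD under the library average, and starting fluorescence ratio not unusually high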;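 further: choline stimulus applied at its EC90 after an EC20 pre-addition; B-score computed on integrated fluorescence ratio after choline addition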
ALR H2O2 inh – inhibitors of human ALR sulfhydryl oxidase, primary screen, biochemical, H2O2 detection, HRP-luminol luminescence, single point; FAD-linked sulfhydryl oxidase ALR (Homo sapiens), P55789; purified ALR, DTT oxidation; inhibition, % (test concentration not listed); 290,000 compounds, 3.8% hits;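 active means mean replicate inhibition above about 79%, with every replicate also reaching it, limit read from the data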
CHT activ conf – CHT activators, confirmation, cell-based, membrane potential dye, duplicate | CHT-expressing cells, membrane potential dye fluorescence (FDSS); % of choline EC20–EC90 response window; HEK293 expressing CHT LV-AA mutant; choline added at its EC20 | AID 504833, 2011 | activation, % at 10 µM | shares compounds with CHT allo act | 2,500 compounds, 91% hits;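 active means primary screen active, with duplicate mean activation above negative control mean plus 3 SD, cut at about 11% in these data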
HEK293 MP dye – membrane potential response in parental HEK293 cells, counter-screen for CHT activator project, cell-based, membrane potential dye; membrane potential dye fluorescence (FDSS); measured after EC20 choline addition; AID 623908, 2012; shares compounds with CHT allo act; ratio readout change at 10 µM, hits read low; 2,500 compounds, 62% hits;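 active means duplicate-averaged ratio beyond 3 SD from buffer wells, up or down, though filed actives are nearly all decreases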
Each line names hits and unclear results; the compound was inactive in the other large screens (follow-up assays come after a bar, where shown). The list is not random: actives were taken first. Their share in the collection is about 5%.

Cc1cccn2c(=O)c3cc(C(=O)NC4CCCC4)c(=N)n(C4CCCC4)c3nc12	none | CHT activ conf 34 | HEK293 MP dye -39
CCCCN(CCCC)CCNC(=O)CSCc1ccc(C)cc1	none (no result: ALR H2O2 inh) | CHT activ conf 35 | HEK293 MP dye inactive
CCn1c(C)c(C(C)=O)c(N2CCCC2)nc1=S	none | CHT activ conf inactive | HEK293 MP dye inactive
N=c1c2c(n(Cc3ccccc3)c3c1CCC3)CCC2	none
Cc1ccc([N+](=O)[O-])cc1-c1ccc(/C=N/NC(=O)CN2CCOCC2)o1	none (no result: ALR H2O2 inh) | CHT activ conf 51 | HEK293 MP dye -51
CC1CN(c2nc3ccccc3nc2SCC(=O)Nc2cccc(C(F)(F)F)c2)CC(C)O1 (stereo unspecified)	none
CCOC(=O)Nc1nc(-c2ccccc2)c(C(=O)c2ccc(Cl)cc2)s1	none | CHT activ conf 35 | HEK293 MP dye inactive
Cc1cc(=O)oc2cc(OCC(=O)N3CCOCC3)c(Cl)cc12	none (no result: CHT allo act, AI-2 QS mod, CHT block, ALR H2O2 inh)
CCC(C(=O)NC1CCCCC1)N(Cc1cccs1)C(=O)c1snc(C(N)=O)c1N (stereo unspecified)	none
CCOc1ccc(-c2cnc3n2CCC3)cc1	none | CHT activ conf 50 | HEK293 MP dye -39
Cc1c(OCc2nn[nH]n2)ccc2c3c(c(=O)oc12)CCCC3	none
Cc1ccnc(SCc2cc(=O)c(OC(=O)c3cccs3)co2)n1	none
COc1ccc(N2CCN(S(=O)(=O)CCNS(=O)(=O)c3ccccc3)CC2)cc1	none
Cc1cccn2c(=O)c3cc(C(=O)N4COCC4(C)C)sc3nc12	none (no result: ALR H2O2 inh) | CHT activ conf 35 | HEK293 MP dye -30
O=C(Nc1ccccc1)OC1CCC2CC1CCC2OC(=O)Nc1ccccc1 (stereo unspecified)	none | CHT activ conf 32 | HEK293 MP dye inactive
O=C(NCc1ccccc1Cl)c1cccc2c1C(=O)c1ccc(-c3ccc(OC(F)(F)F)cc3)cc1S2(=O)=O	none (no result: CHT allo act, AI-2 QS mod, CHT block)
CCN(CC)CCCNC(=O)c1cc2c(=O)n(C)c3ccccc3c2n1C	CHT allo act 6.7 | CHT activ conf 49 | HEK293 MP dye -23
Cn1c(=N)n(CC(=O)c2ccc(Br)cc2)c2ccccc21	none
COc1ccccc1NC(=O)c1ccc(NC(=O)CN(C)Cc2ccccc2F)cc1	none (no result: ALR H2O2 inh)
Cc1ccc(S(=O)(=O)Nc2nncs2)cc1	CHT allo act 9.5 | CHT activ conf inactive | HEK293 MP dye inactive
Cc1ccc(-c2nc(N)sc2C)cc1	none (no result: ALR H2O2 inh)
CC1CCCC(C)N1C(=O)COc1ccc(C(=O)N/N=C/c2ccc(C(=O)O)cc2)cc1 (stereo unspecified)	none
CCN(C[C@H]1N[C@@](Cc2ccccc2)(C(=O)OC)[C@H]2C(=O)N(Cc3ccccc3)C(=O)[C@@H]12)C(=O)C1CCCCC1	none (no result: CHT allo act, AI-2 QS mod, CHT block, ALR H2O2 inh)
N#CCCN1CCN(C(=S)c2ccc(-c3cc(Cl)ccc3Cl)o2)CC1	none
CC(C)CC(c1nnnn1C(C)C)N1CCN(C(=O)c2ccco2)CC1 (stereo unspecified)	none
COCCCNC(=O)/C(C#N)=C/c1c(N2CCN(C)CC2)nc2ccccn2c1=O	none | CHT activ conf 48 | HEK293 MP dye -42
O=C(Nc1cccnc1)c1ccc2c(c1)C(=O)N(Cc1cccnc1)C2=O	none | CHT activ conf 16 | HEK293 MP dye -39
CC(C)NC(=O)C(c1ccc(F)cc1)N(C(=O)CCC(=O)Nc1ccccn1)C1CCCCC1 (stereo unspecified)	none
O=C(NCCN1CCOCC1)c1ccc(Cl)c(S(=O)(=O)N2CCCCCC2)c1	none
NC(=O)NC(=O)COC(=O)CCCc1c[nH]c2ccccc12	ALR H2O2 inh inconclusive
CCOC(=O)Cn1c2c(c(=N)c3c1CCC3)CCC2	none | CHT activ conf 23 | HEK293 MP dye -48
CCN(Cc1ccncc1)Cc1cn(C)nc1-c1ccc(Oc2ccccc2)cc1	none | CHT activ conf 19 | HEK293 MP dye inactive
COCCNC(=O)COc1ccc(Oc2ccccc2)cc1	none
CSc1cccc(NC(=O)C2CCCN(c3ncnc4c3nc3n4CCCCC3)C2)c1 (stereo unspecified)	none
O=C(O)c1cc(C(=O)O)cc(N2C(=O)CSC2=S)c1	none (no result: ALR H2O2 inh)
COCCNC(=O)C(=O)Nc1cc2c3c(c1)CCC(=O)N3CCC2	none
Cc1cccn2c(=O)c(/C=C(\C#N)C(=O)NC3CCS(=O)(=O)C3)c(Oc3ccccc3Cl)nc12 (stereo unspecified)	none (no result: AI-2 QS mod) | CHT activ conf inactive | HEK293 MP dye -47
N=c1sccn1CC(=O)Nc1ccc(S(N)(=O)=O)cc1	none (no result: ALR H2O2 inh)
COc1ccc(OC)c2c(C)cc(C)nc12	CHT allo act 8.8 | CHT activ conf 57 | HEK293 MP dye -81
CC[n+]1c(C)sc2c(C)cc(C)cc21	CHT allo act 7.8 | CHT activ conf 62 | HEK293 MP dye -60
O=C(Cc1c(Cl)cccc1Cl)Nc1ccc(S(=O)(=O)Nc2ncccn2)cc1	none
C=C(C)COc1ccc(-c2[nH]ncc2-c2ccccc2OC)c(O)c1	none
COc1ccc(C)cc1NC(=O)CNc1ccccc1CN(C)C1CCCCC1	CHT allo act 6.39 | CHT activ conf 21.7 | HEK293 MP dye inactive
COc1ccccc1C(=O)NC(C)C(c1cccs1)N1CCOCC1 (stereo unspecified)	none
O=C(O)/C=C/C(=O)Nc1ccc2c(c1)C(=O)c1ccccc1C2=O	ALR H2O2 inh 97 | CHT activ conf 28 | HEK293 MP dye -27
O=C(CSc1ccccc1)NCCSCc1ccccc1	none
Cc1cc(S(=O)(=O)N2CCN(C(=O)CCC(=O)N3CCOCC3)CC2)ccc1Br	none (no result: ALR H2O2 inh)
Cc1ccc(O)c(C2=NNC(c3ccc(Cl)cc3)C2)c1 (stereo unspecified)	none
CC(C)(C)c1cnnn1-c1cccc([N+](=O)[O-])c1	none
CNC[C@H]1Oc2ccc(NC(=O)C3CCCCC3)cc2CC(=O)N([C@H](C)CO)C[C@@H]1C	none (no result: CHT allo act, AI-2 QS mod, CHT block)
CCCCN(C(=O)c1cccc(-n2cccc2)c1)c1c(N)n(Cc2ccccc2)c(=O)[nH]c1=O	none
O=[N+]([O-])c1ccc(CSc2nnc(Cc3ccccc3)n2-c2ccc(F)cc2)cc1	none | CHT activ conf 21 | HEK293 MP dye inactive
COc1ccc(-c2nc3cccc(C)n3c2NCc2ccco2)cc1OC	CHT allo act 7.55 (no result: ALR H2O2 inh) | CHT activ conf 36.0 | HEK293 MP dye -42.3
CN(CC(=O)Nc1ccc(Cl)c(C(F)(F)F)c1)C(=O)c1cnccn1	none (no result: CHT allo act, AI-2 QS mod, CHT block)
O=C(CNC(=O)c1ccco1)OCC(=O)c1ccc(Cl)cc1Cl	none
